# KCNH2 3.1 inh: qHTS for Inhibitors of KCHN2 3.1: Mutant qHTS; U2OS KCNH2 3.1, thallium flux FluxOr; hits give low values; AID 720553, 2013; activity change, % (tested at about 1.8 µM); actives 0.95% (n = 340,000); Potassium voltage-gated channel subfamily H member 2, brain isoform KCNH2 3.1 (human);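 active = maximum activity change below -70%; inconclusive = maximum activity change from -70% to -50%; inactive = maximum activity change above -50%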;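 also: thallium influx rate constant from kinetic fluorescence after stimulation buffer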
#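 Virally transduced U2OS (3.1 isoform, 4 h infection in dark at RT) → overnight 37 C → FluxOr + Red40 in HBSS/HEPES, 45 min → stimulation buffer, 2 min kinetic read → rate constant vs DMSO controls.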
# SW480 rerep: A quantitative high throughput screen for small molecules that induce DNA re-replication in SW480 colon adenocarcinoma cells. SW480 DNA re-replication, Hoechst DNA content imaging, 48 h. actives 1.8% (n = 340,000). Potency, µM (top dose mostly 46.1 µM), usual class: activators; also: nearly all actives have a fitted effect of over 55% in size
#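 Treated cells incubate 48 hr (37 C, 5% CO2), are stained 40 min with Hoechst, and nuclear fluorescence is enumerated; a rise in nuclei with high DNA signal marks re-replication.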
# KB-V1 cytotox: qHTS assay for MDR1-selective chemotherapeutics: Primary screen using the drug-selected MDR subline cells KB-V1. KB-V1 MDR cells viability, CellTiter-Glo, 72 h. Potency, µM (highest dose often 46.1 µM), hits mostly cytotoxic. actives 3.4% (n = 400,000). AID 1347076, 2019; also: nearly all actives have a fitted effect of over 60% in size
#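 KB-V1 cells (P-gp-expressing MDR subline of KB-3-1) in phenol-red-free DMEM with 10% FBS were exposed to library compounds over a concentration series for 72 h at 37 degrees C. Viability read by CellTiter-Glo luminescence; concentration-effect curves fitted after normalization.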
# MCF10A rerep: A quantitative high throughput screen for small molecules that induce DNA re-replication in MCF 10a normal breast cells | MCF 10A DNA re-replication, Hoechst nuclear intensity, 48 h | Potency, µM (top dose mostly 46.1 µM), usual class: activators | actives 2.9% (n = 350,000) | AID 624296, 2012; also: nearly all actives have a fitted effect of over 50% in size
# hERG WT inh: qHTS for Inhibitors of KCHN2 3.1: Wildtype qHTS. U2OS, BacMam KCNH2, thallium flux FluxOr; hits give low values. activity change, % at 1.84 µM. actives 0.37% (n = 340,000). AID 720551, 2013;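 active = maximum activity change below -70%; inconclusive = maximum activity change between -70% and -50%; inactive = maximum activity change above -50%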
#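 U2OS cells were transduced with wild-type KCNH2 virus (2.03 x 10^8 / mL) for 4 h at room temperature, then cultured overnight at 37 C. Thallium flux was read with FluxOr dye. Rate constants were normalized to DMSO controls.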
# KB-3-1 cytotox: qHTS assay for MDR1-selective chemotherapeutics: Primary screen using the parental adenocarcinoma cell KB-3-1; Potency, µM (titrated, usually from 46.1 µM), hits mostly cytotoxic; actives 1.4% (n = 400,000); KB-3-1 viability, CellTiter-Glo ATP luminescence, 72 h; also: nearly all actives have a fitted effect of over 60% in size
#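 Luminescent ATP read-out (CellTiter-Glo) measures survival of drug-naive KB-3-1 cells after 72 h compound exposure at 37 °C. Titration series was screened from lowest to highest concentration, with DMSO vehicle plates as background controls.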
# A number is an active result; – = inactive; ? = inconclusive; · = no result given; [ ] = remark or other dose. Shown are actives, neighbours in structure and some others; about 7.6% of the full set was active somewhere. Unless noted, calls follow the shape of the dose curve; as a rule, active = well fitted curve in the direction sought with a large enough effect; inconclusive = small, poorly fitted or top-dose-only effect, or another doubt; inactive = no such curve, though single readings can be large; an effect the other way counts as inactive or inconclusive.
SMILES,KCNH2 3.1 inh,SW480 rerep,KB-V1 cytotox,MCF10A rerep,hERG WT inh,KB-3-1 cytotox
COc1ccc(C2CN=NC23CCCc2ccccc2C3=O)cc1 (stereo not drawn),–,18µM,?,18µM,–,?
Cc1cc(C)n(CC(O)COc2ccc(Cl)cc2Cl)n1 (stereo not drawn),–,–,10µM,–,–,?
O=[N+]([O-])c1ccc(S(=O)Cc2ccccc2)c([N+](=O)[O-])c1 (stereo not drawn),–,23µM,?,4.1µM,–,?
CCc1sc(C(=O)Nc2cccc(C(C)=O)c2)cc1C,–,–,20.6µM,–,–,–
COc1ccc(COc2cc(-c3cccc(OC)c3)nc3ccc(N)cc23)cc1,–,1.5µM,5.8µM,0.73µM,–,?
CCOc1ccc(NC(=O)CSc2ccc(-c3ccco3)nn2)cc1,·,–,–,–,–,–
O=C(C1=C[C@H](c2ccc(C(F)(F)F)cc2)C[C@H](OCc2ccc(CO)cc2)O1)N1CCCCCCC1,–,–[9.22 µM],?,?,–,–
Cc1[nH]c2ccccc2c1/C=N/NC(=O)c1ccccc1,–,–,–,–,–,–
CC(C)CCNC(=O)c1ccc(Cn2c(=S)[nH]c3ccccc3c2=O)cc1,–,–,–,?,–,–
O=c1cc(-c2ccccc2)oc2ccccc12,–,–,–,?,–,–
O=c1c(Cl)c(NCc2ccccc2Cl)cnn1C12CC3CC(CC(C3)C1)C2,–,?,18µM,?,–,?
COc1ccc(NC(=O)/C(Cl)=C(/Cl)S(=O)Cc2ccc(Cl)cc2)cn1 (stereo not drawn),–,?,5.8µM,?,–,7.31µM
CC(Nc1nc(Cl)nc2nc[nH]c12)c1ccccc1 (stereo not drawn),·,·,–,·,·,–
COc1ccc(CC(N)c2csc(NC(=O)Nc3ccccc3C(C)C)n2)cc1 (stereo not drawn),·,·,–,·,·,?
COc1cc(C(=O)N2CCCc3ccccc32)cc(OC)c1OC,–,?,?,10µM,–,?
CN(C)c1ccc(C(C(=O)NC2CCCCC2)N(Cc2ccco2)C(=O)c2snc(C(N)=O)c2N)cc1 (stereo not drawn),–,–,20.6µM,–,–,?
CCCCn1nnc(NC(=O)c2ccc(-c3ccccc3[N+](=O)[O-])o2)n1,–,–,–,–,–,–
N#Cc1nc(-c2cccc3ccccc23)oc1NCCN1CCOCC1,–,?,–,16µM,–,–
O=C(CCN1C(=O)/C(=C\c2ccccc2Cl)SC1=S)Nc1cccnc1,–,–,·,–,–,·
Cc1cnnn1-c1ccc(C(=O)CCl)cc1,–,?,–,29.1µM,–,?
CCn1c(SCC(=O)N/N=C/C=C\c2ccccc2[N+](=O)[O-])nc2ccccc21,–,–,7.31µM,–,–,?
CCOC(=O)/C(C#N)=C/c1cn(CCOc2ccc(OC)cc2)c2ccccc12,–,–,–,16µM,–,–
S=C(NCCCc1cnc[nH]1)NCCCN(CCc1ccc(Cl)cc1)c1ccc(Br)cn1,·,·,–,·,·,–
CCc1ccc(S(=O)(=O)c2nnn3c2nc(N2CCCC2)c2sccc23)cc1,·,·,–,·,·,–
COc1ccc2ccc3c(c2c1)N=C[C@]1(O3)N(C)c2ccccc2C1(C)C,–,15µM,?,18µM,–,–
SMILES,KCNH2 3.1 inh,SW480 rerep,KB-V1 cytotox,MCF10A rerep,hERG WT inh,KB-3-1 cytotox
CCCn1c(N)c(C(=O)COC(=O)CCNS(=O)(=O)c2ccccc2F)c(=O)[nH]c1=O,–,–,–,–,–,–
COc1ccc(OC)c2c(C)ccnc12,·,·,–,·,·,–
Cn1c(=O)c2c(-c3ccccc3)n(C3CCCCC3)cc2n(C)c1=O,–,–,20.6µM,–,–,–
CC1CN(Cc2nc3c(c(=O)n(C)c(=O)n3C)n2CCc2ccccc2)CC(C)O1 (stereo not drawn),–,–,–,–,–,–
Cc1cc(C(C)(C)C)cc(S(=O)(=O)Nc2ccc(O)c(C(=O)O)c2)c1C,–,–,–,–,–,–
CC(C)NC(=O)C1(C)CCCN1C(=O)c1ccccc1Br (stereo not drawn),·,·,–,·,·,–
Cn1c(=O)c2sccc2n2c(CCCC(=O)N3CCN(c4ccccn4)CC3)nnc12,–,–,–,–,–,–
COc1cc(CCC(N)c2cccc(O)c2)cc(OC)c1OC (stereo not drawn),–,–,?,–,–,–
O=C(CSc1c2c(nc3cc(Cl)ccc13)CCCC2)N1CCN(c2ccccc2F)CC1,·,·,?,·,·,–
COc1cc(C#Cc2c(-c3ccccc3)n(C)c3ccccc23)cc(OC)c1,–,–,–,?,–,–
O=C(COc1ncnc2c1cnn2-c1ccccc1)Nc1ccc(S(=O)(=O)N2CCCCC2)cc1,–,–,21µM,–,–,–
O=C1[C@H]2[C@@H](C(=O)N1c1cc(Cl)cc(Cl)c1)[C@]1(C(=O)Nc3ccccc31)N1CCC[C@@H]21,–,–,15µM,–,–,–
CC(C)C(=O)N1CCCC1(C)C(=O)NCc1ccc(Cl)cc1 (stereo not drawn),·,·,–,·,·,–
O=[N+]([O-])c1ccccc1Nc1c2ccccc2nc2ccccc12,–,–,–,–,–,?
CCN1/C(=C\c2ccc3cc(C)ccc3[n+]2CC)Sc2cc(C)c(C)cc21,–,–,–,?,-126,?
CC1(C)CC2CC(C)(CN2S(=O)(=O)c2ccc(C(=O)Nc3ccc(Cl)c(S(=O)(=O)N4CCOCC4)c3)cc2)C1 (stereo not drawn),–,–,2.9µM,–,–,2.9µM
COC(=O)c1sccc1NC(=O)CN(C)NS(=O)(=O)c1ccc(F)cc1,–,13µM,?,?,–,–
O=C1c2c(-c3ccc(Br)cc3)noc2CCN1Cc1cn(C2CCCC2)nn1,·,·,20.6µM,·,·,?
Cc1ccc(-c2noc(CCC(=O)N3CCN(c4cc(C)ccc4C)CC3)n2)cc1,–,–,–,21µM,–,–
CCOc1ccc(/C=C/C(=O)NCCc2ccc(OC)c(OC)c2)cc1,–,–,16.4µM,–,–,–
C=CC[n+]1c(-c2ccc(OCC)cc2)csc1NNC(=O)Nc1ccccc1,–,–,18µM,–,–,18µM
COc1ccc(NC(=O)[C@@H](NS(=O)(=O)c2cccc(Cl)c2)C(C)C)cc1S(=O)(=O)N1CCOCC1,–,–,?,–,–,–

# Source: PubChem BioAssay (National Center for Advancing Translational Sciences (NCATS))
